In the supplement of paper PMC9262897, “Low-cost anti-mycobacterial drug discovery using engineered E. coli” (Nature Communications, 2022):
Counter-ions that a name gives are not always drawn. ± gives the standard deviation of the averaged measurements.

How the values were obtained:
Experiment in all cases: growth (OD600 after 10 h); higher = more growth (less inhibition)
[1] = system: E. coli TESEC Alr+ wild-type control; details: compound 0.1 mM; raw OD600 reference: median of DMSO wells 0.241, cell-free background 0.041
Protocol: (§1)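 TESEC Mtb Alr E. coli, or the Alr+ wild-type control, in 384-well plates with Prestwick library compounds at 0.1 mM and 1% DMSO, across arabinose induction levels of 1E3 to 1E7 nM. Growth is read as OD600 after 10 h at 37 °C in triplicate biological replicates.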

E. coli TESEC Mtb Alr [2] = details: compound 0.1 mM
Protocol: as §1

E. coli TESEC Mtb Asd = details: compound 0.1 mM
Protocol: (§2)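 TESEC E. coli strains in which the native enzyme is deleted and replaced by arabinose-inducible Mtb Asd, DapB, CysH or TrpD, each grown in its selective medium. Strains were screened against the Prestwick library at 0.1 mM and 1% DMSO in 384-well format at low and high arabinose induction. Growth is read as OD600 after 10 h in triplicate.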

E. coli TESEC Mtb DapB = details: compound 0.1 mM
Protocol: as §2

[3] = system: E. coli TESEC Alr+ wild-type control; details: compound 0.1 mM; raw OD600 reference: median of DMSO wells 0.49, cell-free background 0.052
Protocol: (§3)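 TESEC Mtb Alr E. coli (ΔaraC ΔtolC ΔentC Δalr ΔdadX, arabinose-inducible Mtb Alr) or the Alr+ wild-type control strain, grown in defined M9-fructose medium without D-alanine in 96-well plates with Prestwick library compounds at 0.1 mM and 1% DMSO. Low Alr induction is 0.1 µM arabinose and high induction is 10 mM arabinose.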

E. coli TESEC Mtb Alr [4] = details: compound 0.1 mM; remark: listed apart in the source
Protocol: as §3

[5] = arabinose 1000 nM, raw OD600 reference: median of DMSO wells 0.294, cell-free background 0.041
[6] = arabinose 10000 nM, raw OD600 reference: median of DMSO wells 0.264, cell-free background 0.041
[7] = arabinose 100000 nM, raw OD600 reference: median of DMSO wells 0.201, cell-free background 0.041
[8] = arabinose 1000000 nM, raw OD600 reference: median of DMSO wells 0.193, cell-free background 0.041
[9] = arabinose 10000000 nM, raw OD600 reference: median of DMSO wells 0.146, cell-free background 0.041
[10] = arabinose induction (level): High, raw OD600 reference: median of DMSO wells 0.331, cell-free background 0.041
[11] = arabinose induction (level): Low, raw OD600 reference: median of DMSO wells 0.417, cell-free background 0.041
[12] = arabinose induction (level): High, raw OD600 reference: median of DMSO wells […], cell-free background 0.041
[13] = arabinose induction (level): Low, raw OD600 reference: median of DMSO wells 0.227, cell-free background 0.041
[14] = arabinose 100 nM, raw OD600 reference: median of DMSO wells 0.413, cell-free background 0.052
[15] = arabinose 10000000 nM, raw OD600 reference: median of DMSO wells […], cell-free background 0.052

SMILES	growth [1]	growth (E. coli TESEC Mtb Alr [2]; [5])	growth (E. coli TESEC Mtb Alr [2]; [6])	growth (E. coli TESEC Mtb Alr [2]; [7])	growth (E. coli TESEC Mtb Alr [2]; [8])	growth (E. coli TESEC Mtb Alr [2]; [9])	growth (E. coli TESEC Mtb Asd; [10])	growth (E. coli TESEC Mtb Asd; [11])	growth (E. coli TESEC Mtb DapB; [12])	growth (E. coli TESEC Mtb DapB; [13])	growth [3]	growth (E. coli TESEC Mtb Alr [4]; [14])	growth (E. coli TESEC Mtb Alr [4]; [15])
Brc1c(NC2=NCCN2)ccc2nccnc12 [Brimondine L-Tartrate]	0.209 ± 0.0033	0.2878 ± 0.0023	0.26 ± 0.0099	0.187 ± 0.016	0.172 ± 0.011	0.152 ± 0.0034	0.271 ± 0.038	0.368 ± 0.061	0.19 ± 0.02	0.237 ± 0.033	0.46 ± 0.032	0.416 ± 0.015	0.343 ± 0.004
Clc1ccc(CCC(Cn2ccnc2)Sc2c(Cl)cccc2Cl)cc1 (stereo unspecified) [Butoconazole nitrate]	0.0548 ± 0.0082	0.0578 ± 0.0014	0.066 ± 0.0018	0.0622 ± 0.00087	0.0664 ± 0.00089	0.0514 ± 0.0014	0.0629 ± 0.00052	0.0669 ± 0.0063	0.0705 ± 0.0052	0.0712 ± 0.0093	0.0876 ± 0.003	0.1 ± 0.057	0.115 ± 0.013
COc1ccc2c(c1)c(CC(=O)OCC(=O)O)c(C)n2C(=O)c1ccc(Cl)cc1 [Acemetacin]	0.154 ± 0.0063	0.198 ± 0.012	0.195 ± 0.0045	0.139 ± 0.0049	0.109 ± 0.0015	0.131 ± 0.0045	0.21 ± 0.078	0.211 ± 0.012	0.152 ± 0.0045	0.185 ± 0.024	0.363 ± 0.021	0.362 ± 0.084	0.183 ± 0.012
O=C(OCCOCCO)c1ccccc1Nc1cccc(C(F)(F)F)c1 [Etofenamate]	0.0458 ± 0.00036	0.0491 ± 0.0032	0.0483 ± 0.00084	0.049 ± 0.0019	0.0472 ± 0.002	0.0499 ± 0.0013	0.0525 ± 0.0012	0.0509 ± 0.0012	0.0997 ± 0.078	0.0543 ± 0.0018	0.0535 ± 0.0025	0.185 ± 0.19	0.0516 ± 0.0022
Cc1cccc(N(C)C(=S)Oc2ccc3ccccc3c2)c1 [Tolnaftate]	0.255 ± 0.019	0.272 ± 0.02	0.268 ± 0.012	0.165 ± 0.016	0.11 ± 0.011	0.163 ± 0.0066	0.281 ± 0.07	0.246 ± 0.047	0.174 ± 0.012	0.243 ± 0.029	0.465 ± 0.0063	0.384 ± 0.015	0.264 ± 0.064
CCCCOc1ccc(OCCCN2CCOCC2)cc1 [Pramoxine hydrochloride]	0.199 ± 0.0084	0.268 ± 0.018	0.263 ± 0.011	0.195 ± 0.013	0.146 ± 0.0024	0.163 ± 0.0035	0.362 ± 0.03	0.403 ± 0.022	0.183 ± 0.014	0.226 ± 0.0093	0.425 ± 0.028	0.408 ± 0.0076	0.332 ± 0.011
CC(=O)N1CCN(c2ccc(OCC3COC(Cn4ccnc4)(c4ccc(Cl)cc4Cl)O3)cc2)CC1 (stereo unspecified) [Ketoconazole]	0.05323 ± 0.00038	0.0525 ± 0.0042	0.04237 ± 0.00035	0.0541 ± 0.0007	0.04317 ± 0.0004	0.05383 ± 5.8e-05	0.0601 ± 0.0054	0.0507 ± 0.0015	0.0759 ± 0.0062	0.0712 ± 0.0069	0.0814 ± 0.011	0.32 ± 0.041	0.0608 ± 0.0022
CN1CCCC(CC2c3ccccc3Sc3ccccc32)C1 (stereo unspecified) [Metixene hydrochloride]	0.0422 ± 0.00059	0.0424 ± 0.0015	0.0424 ± 0.00036	0.04217 ± 0.00038	0.04163 ± 0.00021	0.044 ± 0.0005	0.0629 ± 0.015	0.053 ± 0.0011	0.135 ± 0.07	0.0594 ± 0.0035	0.0609 ± 0.015	0.401 ± 0.0069	0.055 ± 0.0024
CN(C)[C@@H]1C(=O)C(C(N)=O)=C(O)[C@@]2(O)C(=O)C3=C(O)c4c(O)ccc(Cl)c4[C@@H](O)[C@H]3C[C@@H]12 [Demeclocycline hydrochloride]	0.0424 ± 0.00081	0.0502 ± 0.0039	0.0459 ± 0.0013	0.0479 ± 0.0019	0.0435 ± 0.00079	0.0452 ± 0.0007	0.0573 ± 0.0014	0.0773 ± 0.029	0.0577 ± 0.0035	0.0559 ± 0.002	0.05087 ± 0.00038	0.0561 ± 0.0037	0.05407 ± 0.00042
NC[C@H]1O[C@H](O[C@H]2[C@H](O)[C@@H](O[C@H]3O[C@H](CO)[C@@H](O)[C@H](N)[C@H]3O)[C@H](N)C[C@@H]2N)[C@H](N)C[C@@H]1O [Tobramycin]	0.0408 ± 0.00049	0.0407 ± 0.00085	0.03917 ± 0.00021	0.0411 ± 0.00055	0.03913 ± 0.00031	0.04083 ± 5.8e-05	0.0498 ± 0.00085	0.0468 ± 0.0021	0.04757 ± 0.0004	0.0491 ± 0.0037	0.04933 ± 0.00049	0.0513 ± 0.0001	0.0502 ± 0.001
CC(C)NC[C@@H](O)COc1ccc(CC(N)=O)cc1 [(R)-(+)-Atenolol]	0.255 ± 0.004	0.322 ± 0.019	0.262 ± 0.012	0.221 ± 0.013	0.1771 ± 0.00066	0.161 ± 0.0073	0.485 ± 0.012	0.442 ± 0.033	0.243 ± 0.059	0.25 ± 0.017	0.546 ± 0.038	0.405 ± 0.019	0.342 ± 0.012
C#C[C@]1(O)CC[C@H]2[C@@H]3CCc4cc(O)ccc4[C@H]3CC[C@@]21C [Ethinylestradiol]	0.0556 ± 0.00079	0.0489 ± 0.0023	0.0421 ± 0.00055	0.0506 ± 0.0016	0.0444 ± 0.00061	0.05593 ± 0.00015	0.112 ± 0.017	0.0911 ± 0.062	0.0856 ± 0.007	0.0703 ± 0.0015	0.0818 ± 0.0029	0.303 ± 0.024	0.0705 ± 0.016
CCOC(=O)C1=C(C)NC(C)=C(C(=O)OC)C1c1cccc([N+](=O)[O-])c1 (stereo unspecified) [Nitrendipine]	0.173 ± 0.013	0.224 ± 0.01	0.0536 ± 0.0045	0.165 ± 0.0036	0.0556 ± 0.00083	0.15 ± 0.0073	0.246 ± 0.036	0.4531 ± 0.0035	0.217 ± 0.016	0.215 ± 0.0092	0.557 ± 0.015	0.412 ± 0.017	0.221 ± 0.13
O=C(O)/C=C/c1ccc(Cn2ccnc2)cc1 [Ozagrel hydrochloride]	0.229 ± 0.006	0.268 ± 0.019	0.263 ± 0.0041	0.197 ± 0.025	0.179 ± 0.0082	0.143 ± 0.0023	0.248 ± 0.03	0.422 ± 0.035	0.176 ± 0.0061	0.207 ± 0.023	0.482 ± 0.076	0.397 ± 0.017	0.372 ± 0.014
Cc1cccc(C)c1NC(=O)C1CCCCN1C (stereo unspecified) [Mepivacaine hydrochloride]	0.233 ± 0.012	0.2802 ± 0.0024	0.273 ± 0.0048	0.199 ± 0.026	0.225 ± 0.013	0.136 ± 0.0053	0.366 ± 0.042	0.367 ± 0.045	0.203 ± 0.013	0.216 ± 0.024	0.46 ± 0.038	0.41 ± 0.011	0.365 ± 0.0059
CC(=C(CCO)SSCC1CCCO1)N(C=O)Cc1cnc(C)nc1N (stereo in doubt) [Fursultiamine Hydrochloride]	0.245 ± 0.0085	0.313 ± 0.0078	0.282 ± 0.0063	0.208 ± 0.023	0.22 ± 0.0094	0.132 ± 0.0026	0.215 ± 0.0087	0.275 ± 0.052	0.195 ± 0.024	0.247 ± 0.012	0.583 ± 0.044	0.399 ± 0.013	0.323 ± 0.019
CCN(CC)C(C)CN1c2ccccc2Sc2ccccc21 (stereo unspecified) [Ethopropazine hydrochloride]	0.17 ± 0.0058	0.214 ± 0.0057	0.271 ± 0.016	0.172 ± 0.003	0.135 ± 0.0087	0.174 ± 0.0019	0.156 ± 0.031	0.289 ± 0.03	0.2149 ± 0.0019	0.236 ± 0.015	0.469 ± 0.026	0.413 ± 0.0094	0.333 ± 0.014
